# Results: PubChem BioAssay AID1159580 (chemical genetic matrix, 2015)
# The whole screen tested about 5,500 compounds, of which about 2,000 (36%) were called active. Another 18% or so got no clear call; they are omitted. This is one part of the list. Values without a mark were called inactive. Rule as the data show it: active = normalized growth mostly below about 0.91 (no sharp cut-off); inconclusive = no clear call, values can overlap the other calls; inactive = mostly above about 0.92.
# Test: chemical genetic growth profiling, strain panel (AID 1159580);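 also: tested at 20 µM; growth read once vehicle control cultures reached saturation at 30 °C; 1 = growth at the plate median or of vehicle wells; lower values mean less growth of the strain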
# Conditions: growth OD
# [1] = S. cerevisiae deletion strains, locus YBR021W, strain FUR4, stronger effect = lower value
# [2] = S. cerevisiae deletion strains, locus YBR229C, strain ROT2, stronger effect = lower value
# [3] = S. cerevisiae deletion strains, locus YCL029C, strain bik1, stronger effect = lower value
# [4] = S. cerevisiae deletion strains, locus YDL035C, strain GPR1, stronger effect = lower value
# [5] = S. cerevisiae deletion strains, locus YDL074C, strain BRE1, stronger effect = lower value
# [6] = S. cerevisiae deletion strains, locus YDL101C, strain DUN1, stronger effect = lower value
# [7] = S. cerevisiae deletion strains, locus YDL134C, strain PPH21, stronger effect = lower value
# [8] = S. cerevisiae deletion strains, locus YDL185W, strain tfp1, stronger effect = lower value
# [9] = S. cerevisiae deletion strains, locus YDL192W, strain arf1, stronger effect = lower value
# [10] = S. cerevisiae deletion strains, locus YDR101C, strain arx1, stronger effect = lower value
# [11] = S. cerevisiae deletion strains, locus YDR162C, strain NBP2, stronger effect = lower value
# [12] = S. cerevisiae deletion strains, locus YDR318W, strain mcm21, stronger effect = lower value
# [13] = S. cerevisiae deletion strains, locus YDR388W, stronger effect = lower value
# [14] = S. cerevisiae deletion strains, locus YDR502C, strain sam2, stronger effect = lower value
# [15] = S. cerevisiae deletion strains, locus YEL061C, strain CIN8, stronger effect = lower value
# [16] = S. cerevisiae deletion strains, locus YER110C, stronger effect = lower value
# [17] = S. cerevisiae deletion strains, locus YER155C, strain BEM2, stronger effect = lower value
# [18] = S. cerevisiae deletion strains, locus YER167W, strain BCK2, stronger effect = lower value
# [19] = S. cerevisiae deletion strains, locus YGL078C, strain dbp3, stronger effect = lower value
# [20] = S. cerevisiae deletion strains, locus YGL086W, strain mad1, stronger effect = lower value
# [21] = S. cerevisiae deletion strains, locus YGL248W, strain PDE1, stronger effect = lower value
# [22] = S. cerevisiae deletion strains, locus YGR135W, strain pre9, stronger effect = lower value
# [23] = S. cerevisiae deletion strains, locus YGR252W, strain gcn5, stronger effect = lower value
# [24] = S. cerevisiae deletion strains, locus YHR079C, strain IRE1 (second series), stronger effect = lower value
# [25] = S. cerevisiae deletion strains, locus YHR094C, strain hxt1, stronger effect = lower value
# [26] = S. cerevisiae deletion strains, locus YHR129C, strain ARP1, stronger effect = lower value
# [27] = S. cerevisiae deletion strains, locus YHR200W, strain rpn10, stronger effect = lower value
# [28] = S. cerevisiae deletion strains, locus YIL066C, strain RNR3, stronger effect = lower value
# [29] = S. cerevisiae deletion strains, locus YIL073C, strain SPO22, stronger effect = lower value
# [30] = S. cerevisiae deletion strains, locus YIL125W, strain kgd1, stronger effect = lower value
# [31] = S. cerevisiae deletion strains, locus YIR030C, strain dcg1, stronger effect = lower value
# [32] = S. cerevisiae deletion strains, locus YJL095W, strain BCK1, stronger effect = lower value
# [33] = S. cerevisiae deletion strains, locus YJL134W, strain LCB3, stronger effect = lower value
# [34] = S. cerevisiae deletion strains, locus YJL168C, strain set2, stronger effect = lower value
# [35] = S. cerevisiae deletion strains, locus YJL187C, strain SWE1 (second series), stronger effect = lower value
# [36] = S. cerevisiae deletion strains, locus YJR075W, strain HOC1, stronger effect = lower value
# [37] = S. cerevisiae deletion strains, locus YKL068W, stronger effect = lower value
# [38] = S. cerevisiae deletion strains, locus YKL085W, strain MDH1 (second series), stronger effect = lower value
# [39] = S. cerevisiae deletion strains, locus YKL085W, strain MDH1, stronger effect = lower value
# [40] = S. cerevisiae deletion strains, locus YKR001C, strain vps1, stronger effect = lower value
# [41] = S. cerevisiae deletion strains, locus YLR039C, strain RIC1, stronger effect = lower value
# [42] = S. cerevisiae deletion strains, locus YLR058C, strain SHM2, stronger effect = lower value
# [43] = S. cerevisiae deletion strains, locus YLR102C, strain apc9, stronger effect = lower value
# [44] = S. cerevisiae deletion strains, locus YLR268W, strain sec22, stronger effect = lower value
# [45] = S. cerevisiae deletion strains, locus YLR330W, strain CHS5, stronger effect = lower value
# [46] = S. cerevisiae deletion strains, locus YLR371W, strain rom2, stronger effect = lower value
# [47] = S. cerevisiae deletion strains, locus YLR418C, strain cdc73, stronger effect = lower value
# [48] = S. cerevisiae deletion strains, locus YML016C, strain PPZ1, stronger effect = lower value
# [49] = S. cerevisiae deletion strains, locus YML032C, strain rad52, stronger effect = lower value
# [50] = S. cerevisiae deletion strains, locus YML124C, strain tub3, stronger effect = lower value
# [51] = S. cerevisiae deletion strains, locus YMR078C, strain ctf18, stronger effect = lower value
# [52] = S. cerevisiae deletion strains, locus YMR223W, strain ubp8, stronger effect = lower value
# [53] = S. cerevisiae deletion strains, locus YMR263W, strain SAP30, stronger effect = lower value
# [54] = S. cerevisiae deletion strains, locus YMR307W, strain GAS1, stronger effect = lower value
# [55] = S. cerevisiae deletion strains, locus YNL067W, strain RPL9B, stronger effect = lower value
# [56] = S. cerevisiae deletion strains, locus YNL233W, strain BNI4, stronger effect = lower value
# [57] = S. cerevisiae deletion strains, locus YNL250W, strain rad50, stronger effect = lower value
# [58] = S. cerevisiae deletion strains, locus YNL271C, strain bni1, stronger effect = lower value
# [59] = S. cerevisiae deletion strains, locus YNL298W, strain CLA4, stronger effect = lower value
# [60] = S. cerevisiae deletion strains, locus YNL307C, strain MCK1, stronger effect = lower value
# [61] = S. cerevisiae deletion strains, locus YNR052C, strain pop2, stronger effect = lower value
# [62] = S. cerevisiae deletion strains, locus YOL006C, strain TOP1, stronger effect = lower value
# [63] = S. cerevisiae deletion strains, locus YOL012C, strain htz1
# [64] = S. cerevisiae deletion strains, locus YOL147C, strain pex11, stronger effect = lower value
# [65] = S. cerevisiae deletion strains, locus YOR061W, strain CKA2, stronger effect = lower value
# [66] = S. cerevisiae deletion strains, locus YOR069W, strain VPS5, stronger effect = lower value
# [67] = S. cerevisiae deletion strains, locus YOR136W, strain idh2, stronger effect = lower value
# [68] = S. cerevisiae deletion strains, locus YOR144C, strain elg1, stronger effect = lower value
# [69] = S. cerevisiae deletion strains, locus YOR184W, strain ser1, stronger effect = lower value
# [70] = S. cerevisiae deletion strains, locus YOR316C, strain cot1, stronger effect = lower value
# [71] = S. cerevisiae deletion strains, locus YPR119W, strain clb2, stronger effect = lower value
# [72] = S. cerevisiae deletion strains, locus YPR141C, strain kar3, stronger effect = lower value
# [73] = S. cerevisiae deletion strains, locus YPR163C, strain tif3, stronger effect = lower value
# [74] = S. cerevisiae deletion strains, locus YPR167C, strain met16, stronger effect = lower value
# [75] = S. cerevisiae deletion strains, strain wtn01, stronger effect = lower value
# [76] = S. cerevisiae strains, strain wild type, stronger effect = lower value
structure (smiles),measurement,setting,value
COc1cc2c(cc1OC)C1C(=O)c3c(O)cc4c(c3OC1CO2)C=CC(C)(C)O4 (configuration not stated),normalized growth,[1],1.01
same,normalized growth,[2],1
same,normalized growth,[3],1.01
same,normalized growth,[4],0.965
same,normalized growth,[5],0.962
same,normalized growth,[6],1.01
same,normalized growth,[7],0.985
same,normalized growth,[8],1.01
same,normalized growth,[9],0.98
same,normalized growth,[10],1.02
same,normalized growth,[11],1
same,normalized growth,[12],0.995
same,normalized growth,[13],1
same,normalized growth,[14],1.03
same,normalized growth,[15],0.989
same,normalized growth,[16],1.02
same,normalized growth,[17],1.02
same,normalized growth,[18],1
same,normalized growth,[19],1.03
same,normalized growth,[20],1.02
same,normalized growth,[21],1.01
same,normalized growth,[22],1.06
same,normalized growth,[23],1.03
same,normalized growth,[24],1.01
same,normalized growth,[25],1.02
same,normalized growth,[26],0.991
same,normalized growth,[27],1.01
same,normalized growth,[28],0.981
same,normalized growth,[29],1.08
same,normalized growth,[30],1.02
same,normalized growth,[31],1.03
same,normalized growth,[32],1.01
same,normalized growth,[33],0.998
same,normalized growth,[34],1
same,normalized growth,[35],0.997
same,normalized growth,[36],0.999
same,normalized growth,[37],1.01
same,normalized growth,[38],1.01
same,normalized growth,[39],1.01
same,normalized growth,[40],0.718 (active)
same,normalized growth,[41],0.871
same,normalized growth,[42],0.977
same,normalized growth,[43],1.02
same,normalized growth,[44],1.01
same,normalized growth,[45],0.987
same,normalized growth,[46],1.02
same,normalized growth,[47],0.988
same,normalized growth,[48],1.01
same,normalized growth,[49],1.02
same,normalized growth,[50],1.03
same,normalized growth,[51],1.03
same,normalized growth,[52],1.01
same,normalized growth,[53],1.01
same,normalized growth,[54],0.949
same,normalized growth,[55],1.01
same,normalized growth,[56],1.01
same,normalized growth,[57],1.05
same,normalized growth,[58],1.03
same,normalized growth,[59],1.01
same,normalized growth,[60],1.02
same,normalized growth,[61],1.03
same,normalized growth,[62],0.933
same,normalized growth,[63],1.33
same,normalized growth,[64],0.999
same,normalized growth,[65],0.987
same,normalized growth,[66],1.01
same,normalized growth,[67],1
same,normalized growth,[68],1.01
same,normalized growth,[69],1.01
same,normalized growth,[70],1.01
same,normalized growth,[71],1.03
same,normalized growth,[72],1.03
same,normalized growth,[73],1
same,normalized growth,[74],1.03
same,normalized growth,[75],1.01
same,normalized growth,[76],0.932
COc1cc2c(cc1OC)C1C(=O)c3c(OC)cc4c(c3OC1CO2)CCC(C)(C)O4 (configuration not stated),normalized growth,"S. cerevisiae deletion strains, locus YAL013W, strain DEP1, stronger effect = lower value",1.01
same,normalized growth,[1],1.02
same,normalized growth,[2],1.02
same,normalized growth,[3],0.987
same,normalized growth,[4],1
same,normalized growth,[5],1.03
same,normalized growth,[6],1.03
same,normalized growth,[7],1.02
same,normalized growth,[8],0.988
same,normalized growth,[9],0.983
same,normalized growth,[10],0.984
same,normalized growth,"S. cerevisiae deletion strains, locus YDR150W, strain NUM1, stronger effect = lower value",1.02
same,normalized growth,[11],1.06
same,normalized growth,[12],0.988
same,normalized growth,[13],0.99
same,normalized growth,[14],0.997
same,normalized growth,[15],1.01
same,normalized growth,[16],0.985
same,normalized growth,[17],1.02
same,normalized growth,[18],1.01
same,normalized growth,[19],0.981
same,normalized growth,[20],0.975
same,normalized growth,[21],1.02
same,normalized growth,"S. cerevisiae deletion strains, locus YGR078C, strain PAC10, stronger effect = lower value",1.03
same,normalized growth,[22],1.01
same,normalized growth,"S. cerevisiae deletion strains, locus YGR229C, strain SMI1, stronger effect = lower value",1.01
same,normalized growth,[23],0.948
same,normalized growth,"S. cerevisiae deletion strains, locus YHR030C, strain SLT2, stronger effect = lower value",1.01
same,normalized growth,[24],0.988
same,normalized growth,[25],0.987
same,normalized growth,[26],1.01
same,normalized growth,[27],0.993
same,normalized growth,[28],1.02
same,normalized growth,[29],0.948
same,normalized growth,[30],0.983
same,normalized growth,[31],0.985
same,normalized growth,[32],1.01
same,normalized growth,[33],1.01
same,normalized growth,[34],0.979
same,normalized growth,[35],1.02
same,normalized growth,"S. cerevisiae deletion strains, locus YJR043C, strain POL32, stronger effect = lower value",1
same,normalized growth,[36],1.01
same,normalized growth,"S. cerevisiae deletion strains, locus YKL009W, strain mrt4, stronger effect = lower value",0.999
same,normalized growth,[37],0.983
same,normalized growth,[38],0.978
same,normalized growth,[39],0.978
same,normalized growth,"S. cerevisiae deletion strains, locus YKL190W, strain CNB1, stronger effect = lower value",1.02
same,normalized growth,[40],0.961
same,normalized growth,[41],0.964
same,normalized growth,[42],1.02
same,normalized growth,[43],0.992
same,normalized growth,"S. cerevisiae deletion strains, locus YLR262C, strain YPT6, stronger effect = lower value",0.994
same,normalized growth,[44],0.972
same,normalized growth,[45],1.01
same,normalized growth,"S. cerevisiae deletion strains, locus YLR342W, strain FKS1 (second series), stronger effect = lower value",0.981
same,normalized growth,[46],0.988
same,normalized growth,[47],1
same,normalized growth,[48],1.02
same,normalized growth,[49],0.966
same,normalized growth,[50],0.99
same,normalized growth,[51],0.979
same,normalized growth,[52],0.973
same,normalized growth,[53],1.03
same,normalized growth,[54],0.99
same,normalized growth,[55],1.03
same,normalized growth,"S. cerevisiae deletion strains, locus YNL128W, strain TEP1, stronger effect = lower value",1.02
same,normalized growth,"S. cerevisiae deletion strains, locus YNL153C, strain GIM3, stronger effect = lower value",1.03
same,normalized growth,[56],1.04
same,normalized growth,[57],0.968
same,normalized growth,[58],0.981
same,normalized growth,[59],1
same,normalized growth,[60],0.969
same,normalized growth,"S. cerevisiae deletion strains, locus YNL322C, strain KRE1, stronger effect = lower value",1.02
same,normalized growth,[61],0.976
same,normalized growth,[62],1.04
same,normalized growth,[63],0.96
same,normalized growth,[64],0.988
same,normalized growth,[65],1.02
same,normalized growth,[66],1.01
same,normalized growth,[67],0.981
same,normalized growth,[68],0.994
same,normalized growth,[69],0.95
same,normalized growth,[70],0.98
same,normalized growth,"S. cerevisiae deletion strains, locus YPL055C, strain LGE1, stronger effect = lower value",1.05
same,normalized growth,"S. cerevisiae deletion strains, locus YPL241C, strain CIN2, stronger effect = lower value",1.01
same,normalized growth,[71],0.983
same,normalized growth,[72],0.966
same,normalized growth,[73],0.976
same,normalized growth,[74],0.983
same,normalized growth,[75],0.997
same,normalized growth,[76],1
